Consider 22 compounds from PubChem BioAssay AID1851 (National Center for Advancing Translational Sciences (NCATS), 2009).

SMILES strings stand for the structures. Where “and” joins values, the source holds several entries; their conditions need not be identical. Identical values can stand only once. Hit rate of the full screen: of about 16,000 compounds, about 2,600 (16%) were called active. Not shown: some 20% with an inconclusive outcome. The call rests on the fitted dose curve; in most records, active means well fitted curve in the direction sought with a large enough effect; inconclusive means small, poorly fitted or top-dose-only effect, or effect the other way; inactive means no such curve, though single readings can be large or run the other way. The list comes from a sample in which actives are over-represented; it also holds similar structures and randomly drawn compounds. Some structures have more than one record in an assay (separate samples or runs), and their calls can disagree.

A word on the AC50: it is the concentration giving half of the maximal activity seen.
On the % scale 0 is the no-effect control and ±100 the full control effect.

Chain of Cytochrome P450 2D6 (Homo sapiens) (P10635 whole entry, looked up): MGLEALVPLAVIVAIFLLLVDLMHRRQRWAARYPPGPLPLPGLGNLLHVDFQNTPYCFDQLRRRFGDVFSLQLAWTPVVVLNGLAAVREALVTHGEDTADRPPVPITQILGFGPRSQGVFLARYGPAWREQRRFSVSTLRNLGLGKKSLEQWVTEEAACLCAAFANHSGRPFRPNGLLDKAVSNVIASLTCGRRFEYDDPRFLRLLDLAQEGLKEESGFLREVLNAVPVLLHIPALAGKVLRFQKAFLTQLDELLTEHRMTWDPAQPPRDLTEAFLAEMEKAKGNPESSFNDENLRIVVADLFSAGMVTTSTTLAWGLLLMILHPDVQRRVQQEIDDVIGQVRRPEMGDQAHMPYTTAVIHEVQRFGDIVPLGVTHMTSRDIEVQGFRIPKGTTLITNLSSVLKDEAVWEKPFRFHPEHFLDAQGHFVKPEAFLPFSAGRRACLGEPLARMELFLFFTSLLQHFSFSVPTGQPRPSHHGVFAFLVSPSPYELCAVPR

This assay has as its target Cytochrome P450 2D6 (Homo sapiens) (UniProt P10635). As to the kind of experiment: Cytochrome panel assay with activity outcomes. The following applies: recombinant CYP, pro-luciferin dealkylation, luminescence, p450-cyp2d6; series mostly up to 57.1 µM; activity, negative = inhibition: at the top concentration.
Regarding `CCC[C@@](C)(COC(N)=O)COC(=O)NC(C)C`, the activity, negative = inhibition is -0.665% [at 25.6 µM] (inactive).
On the same count and under the same terms, the same measure for `CC1=NN(c2ccc(S(=O)(=O)O)cc2C)C(=[OH+])[C@H]1N=Nc1cc(S(=O)(=O)O)ccc1C(=O)O.O.[Cr]`: -4.46% [at 11.4 µM] (inactive); for `CC(C)[C@H](CO)Nc1nc(Nc2cccc(Cl)c2)c2ncn(C(C)C)c2n1`: 2.72% (inactive).
For `C[C@@H](C(=O)OC1C[C@H]2CC[C@@H](C1)N2C)c1ccc(Br)cc1` (some centres not stated), the AC50 is 3980 nM (active).
Regarding `CC(C)C(=O)Nc1ccc([N+](=O)[O-])c(C(F)(F)F)c1`, the “activity, negative = inhibition” value was -17.2% [at 25.6 µM] (inactive).
On to `Cc1cc(C)cc(C(=O)OC2C[C@H]3CC[C@@H](C2)N3C)c1` (some centres not stated), for which the AC50 is 251 nM (active).
For `Cc1cc[c]([Sb]2[O][C@H]([C@H](O)[C@H](O)C(=O)O)[C@@H](CO)[O]2)cc1`, the activity, negative = inhibition is 10.9% [at 11.4 µM] (inactive).
Still for that read-out and setting: the same measure for `O=[As](O)(O)c1ccc(N=Nc2ccc(O)cc2)cc1`: 2.25% [at 11.4 µM] (inactive); for `C=C(C)[C@H]1CC[C@]2(CO)CC[C@]3(C)[C@@H](CC[C@H]4[C@@]5(C)CC[C@@H](O)C(C)(C)[C@@H]5CC[C@@]43C)[C@H]12`: -7.87% [at 25.6 µM] (inactive).
As to `C[C@]12CC[C@H]3c4ccc(O)cc4CC[C@@H]3[C@H]1CC[C@@H]2OC(=O)CCc1ccccc1`, the “activity, negative = inhibition” value is -5.32% [at 11.4 µM] (inactive).
As to `COc1cc(CCN)c(OC)c(OC)c1`, the “activity, negative = inhibition” value is 0.204% [at 11.4 µM] (inactive).
Regarding `CN1[C@@H]2CC[C@H]1CC(OC(=O)c1cc(Cl)cc(Cl)c1)C2` (some centres not stated), the AC50 is 7.94 nM (active).
In the case of `C[C@@H]1O[C@H]1P(=O)(O)O`, the “activity, negative = inhibition” value was 19.4% (inactive).
The same measure, in the same setting: the result for `COc1ccccc1N1CCNCC1` reads -9.83% (inactive); that for `COC(=O)NC/C=C\c1nc(CC/C=C\C(=O)O[C@H]2C[C@H]3CC(=O)O[C@@H](/C=C\CC(C)C)C[C@@H]4CC[C@H](C)[C@H](C[C@@H](OC)C[C@H](C2)O3)O4)co1`, -6.57% [at 11.4 µM] (inactive); that for `CC(C)(C)NC[C@H](O)c1cc(Cl)c(N)c(Cl)c1`, -17.1% [at 25.6 µM] (inactive).
Still for that read-out and setting: the result for `CCOC(=O)Cn1cc(C(=O)c2ccccc2F)c2ccccc21` reads -14.1% (inactive).
Take `O=C1CCCN1CC#CCN1CCCC1`: the AC50 result was “inactive and 7.94 µM (active)”.
In the case of `C[N+](C)(C)CC#CCN1CCCC1=O`, the AC50 result is “inactive and 3.98 µM (active)”.
On the same count and under the same terms, the result for `CC[C@@H]1CN2CCc3cc(OC)c(OC)cc3[C@H]2C[C@@H]1C[C@@H]1NCCc2cc(OC)c(OC)cc21` reads “inactive”.
`CC(C)(C)C(=O)CP(=O)(O)O`: the activity, negative = inhibition is -2.59% [at 11.4 µM] (inactive).
Same read-out and setting: the same measure for `CCN1C[C@@]2(COC)CC[C@H](O)[C@@]34[C@@H]2C[C@@H]([C@@H]13)[C@]1(O)C[C@@H](OC)C2C[C@H]4[C@H]1[C@H]2OC(C)=O`: 1.85% [at 25.6 µM] (inactive).
